KKLEB cytotox = cytotoxicity in KKLEB CF airway cells, primary screen, cytotoxicity control for CF NF-kB inhibitor project, cell-based, uHTS, fluorescence assay plates; KKLEB CF airway cells viability, ATPlite luminescence, overnight; hits give low values; cells stimulated with P. aeruginosa culture filtrate; activity change (cytotoxicity), % at 5 µM; 0.36% of 360,000 active;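 active = corrected activity change at or below -50% at 5 µM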
TWEAK Fn14 block = inhibitors of TWEAK-Fn14 signaling, primary screen, luciferase reporter cells, uHTS | TWEAK-stimulated Fn14 reporter cells, luciferase luminescence, 8 h | inhibition, % at 10 µM | 2% of 360,000 active | AID 1159606, 2016; in the data active = inhibition above about 50%
TROY NFkB inh = inhibitors of TROY-driven NF-kB signaling, primary screen, Q293 LMP1-TROYcd cells, NF-kB luciferase, uHTS | 0.98% of 360,000 active | Q293 LMP1-TROYcd NF-kB luciferase reporter, 4 h | AID 1347056, 2019 | inhibition, % at 10 µM;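 active = compounds whose plate-normalised and pattern-corrected inhibition of the luciferase reporter signal at the single screening dose is 50% or more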
Peg3 prom inh = Peg3 promoter-driven luciferase inhibitors, primary screen, cell-based, HeLa, luciferase luminescence; HeLa PEG-Prom luciferase reporter, overnight; inhibition, % at 20 µM; 1.7% of 360,000 active;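 active = inhibition of at least 50% at 20 µM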
HIF-2a block = HIF-2a reporter inhibitors, primary screen, luminescence, 786-0 RCC cells; inhibition, % at 18.8 µM; 786-0 RCC cells HIF-2a reporter, luciferase luminescence, overnight; AID 624352, 2012; 0.72% of 360,000 active;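 active = inhibition of the luminescence signal of 40% or more relative to plate controls, in a single-dose primary screen at 18.75 µM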
CF NFkB inh = inhibitors of PAF-induced NF-kB signaling, primary screen, cell-based, GFP fluorescence, uHTS. KKLEB NF-kB-GFP reporter, GFP fluorescence overnight. inhibition, % at 5 µM. 0.86% of 360,000 active. AID 588850, 2011;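 active = at least 50% inhibition at 5 µM, scaled per plate between neutral and stimulator controls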;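 also: PAF is a Pseudomonas aeruginosa culture filtrate used as stimulus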
Hits are given with their value; i = inactive; nt = no result given. An excerpt weighted towards active compounds, which were near 4% of everything screened.

SMILES	KKLEB cytotox	TWEAK Fn14 block	TROY NFkB inh	Peg3 prom inh	HIF-2a block	CF NFkB inh
CC1=C(C(=O)N(C(C)C)C(C)C)CC(CC(=O)NCc2ccco2)C(=O)N1Cc1ccc(F)cc1 (centres undefined)	i	i	i	i	i	i
COc1ccc2oc(C(=O)Nc3ccccn3)c(C)c2c1	i	52.0	i	i	i	i
Cc1cc(CNC(=O)COc2cc(F)ccc2[N+](=O)[O-])c2ccccc2n1	i	77	i	i	i	i
CNc1ccc(/C=C(\C#N)c2ccccn2)cc1[N+](=O)[O-]	i	i	i	i	i	i
Clc1ccc2c(NNc3ccccc3Cl)ccnc2c1	i	i	i	i	i	i
COc1ccccc1-c1cc(C(F)(F)F)nc(N2CCCC2)n1	i	i	i	i	i	i
O=c1oc(-c2ccccc2)nc2sc3c(c12)CCCC3	i	53.2	i	i	i	i
CCOC(=O)/C(C#N)=C\c1cc(C)n(-c2ccccc2)c1C	i	81	79	i	i	i
CSCCC(c1nnnn1C1CCCCC1)N1CCN(C/C=C/c2ccccc2)CC1 (centres undefined)	i	i	i	i	i	i
CC1=C(C(=O)OCCBr)C(c2cccc3ccccc23)NC(=O)N1 (centres undefined)	i	52.9	i	i	i	i
Cc1cc(C)c2nc(NNC(=O)c3ccc(S(=O)(=O)N4CCc5ccccc5C4)cc3)sc2c1	i	i	i	75	i	i
CCCN(CCC)C(=O)CSc1nc2ccccc2c(=O)n1CC1COc2ccccc2O1 (centres undefined)	i	i	i	51.1	i	i
O=C(NCCCN1CCCC1=O)C(=O)NCC1OCCN1S(=O)(=O)c1ccc(Cl)cc1 (centres undefined)	i	i	i	i	i	i
COc1ccc(-n2nc(C(=O)c3cccs3)cc(-c3nc4ccccc4[nH]3)c2=N)cc1	i	i	i	87	i	i
CN(C(=O)c1cccc(NC(=O)Cc2ccc(NC(=O)C3CCCN(C(=O)C4CCCCC4)C3)cc2)c1)C1CCCCC1 (centres undefined)	i	i	i	i	i	i
C=CCn1c(SCC(=O)Nc2sccc2C(N)=O)nc2sc(C)c(C)c2c1=O	i	i	51	i	i	i
CCC(C)[C@H](N)C(=O)NC[C@H]1CC[C@H](C(=O)N[C@@H](Cc2ccccc2)C(=O)O)CC1 (some centres undefined)	i	i	i	i	i	i
Cc1noc2ncnc(N3CCCC3)c12	i	i	i	i	i	i
Oc1c(Br)cc(Br)cc1C=Nc1ccc2c(c1)OCCO2	i	65	67	i	i	i
COc1cccc(C(=O)COc2cccc(NC(=O)c3cccc([N+](=O)[O-])c3)c2)c1	i	64	nt	i	i	i
COc1ccc(Cc2nnc(NC(=O)Nc3ccccc3F)s2)cc1OC	i	i	i	i	i	i
COCCN(C(=O)COC(=O)CCOc1cccc(C)c1)c1c(N)n(Cc2ccccc2)c(=O)[nH]c1=O	i	i	i	i	i	i
Cc1ccccc1N=C1NN=C(c2ccccc2F)CS1	i	68.4	57.0	i	i	i
CCOc1ccccc1CNc1ncnc2ccc(-c3c(C)noc3C)cc12	i	82.4	62.0	i	i	i
CCOc1ccc(S(=O)(=O)NCCc2ccccn2)cc1	i	i	i	i	i	i
SMILES	KKLEB cytotox	TWEAK Fn14 block	TROY NFkB inh	Peg3 prom inh	HIF-2a block	CF NFkB inh
O=C(NCC(c1ccco1)N1CCCC1)c1ccccc1F (centres undefined)	i	53.3	56.8	i	i	i
CC(=O)c1ccc(N2CCN(c3ccc(S(=O)(=O)NCCCN(C)C)cc3[N+](=O)[O-])CC2)cc1	i	i	i	79.4	i	i
COc1ccc(C(=O)/C=C/c2ccc(OC)c(Cn3nnc4ccccc43)c2)cc1	i	i	i	51.7	i	i
OCCN1CCN(Cc2cc(Cl)c3cccnc3c2O)CC1	i	i	i	i	i	i
Cc1ccccc1-c1csc(C(C)(O)c2ccc(F)c(F)c2)n1 (centres undefined)	i	i	i	i	i	i
CCCCc1nc(Cl)c(C#N)c2c1CSC(C)(C)C2	i	i	i	i	i	i
COC(=O)C1=C(C)N(Cc2ccccc2)C(=NCc2ccc(OC)cc2)N[C@H]1c1ccccc1	i	i	i	69	i	i
Nc1ncnc2c1ncn2[C@@H]1O[C@H](CO)[C@@H](O)[C@H]1O	i	i	i	i	i	i
CCOC(=O)/C(C#N)=C/c1c(N2CCN(c3ccccc3)CC2)nc2ccccn2c1=O	i	i	i	i	i	i
CCOC(=O)C1(Cc2cccc(OC)c2)CCCN(C(=O)c2cc(C)oc2C)C1 (centres undefined)	i	i	i	i	i	i
CN(C)CCCN(C(=O)c1ccc(Br)s1)c1nc2cc3c(cc2s1)OCO3	i	i	i	59	i	i
CCOC(=O)C1=C(COC(=O)CNS(=O)(=O)c2ccc(NC(C)=O)cc2)NC(=O)NC1C (centres undefined)	i	i	i	i	i	i
COc1ccc(C(=O)/C=C/c2ccc(OC)c(CN3CCOCC3)c2)cc1	i	i	i	i	i	i
COc1ccc(NN=Nc2nc3c([nH]2)c(=O)n(C)c(=O)n3C)cc1	i	i	i	i	i	i
COc1ccc(C(=O)/C=C/c2ccccc2)c(OC)c1	i	59	i	68	i	i
CN(Cc1ccccc1F)c1ncnc2sccc12	i	51.1	i	i	i	i
O=C(Nc1ccc(C(=O)N2CCCCC2)cc1)c1ccccc1Br	i	i	i	i	i	i
Cc1cc(=O)oc2cc(OCC(=O)c3ccccc3)ccc12	i	i	i	i	i	i
CCCOc1ccc(C(=O)Nc2ccc3c(c2)OCCO3)cc1	i	i	i	i	i	i
Cc1sc(-c2ccccn2)nc1OC(=O)c1ccc(Cl)cc1	i	i	58.4	i	i	i
CN1CCN(c2ccc(S(=O)(=O)N3CCCCC3)cc2NC(=O)/C=C/c2ccc(Cl)c([N+](=O)[O-])c2)CC1	i	i	i	104	i	i
COc1ccc(OC[C@@H](O)CNC(=O)c2cccc3c2C(=O)c2ccc(-c4ccc(F)cc4OCc4ccccc4)cc2S3(=O)=O)cc1	i	i	i	i	i	i
O=C(Nc1ccc(Cl)cc1)Nc1ccc(N2CCCC2)c(S(=O)(=O)Nc2ccccc2Cl)c1	i	75	i	i	i	i
